Experimental data taken from PubChem BioAssay AID588763 (NMMLSC, 2011).
Potency and affinity values are given separately. Calls of active or inactive are those of the source. How the calls were made is not given here.

What follows are compounds tested against Beta-2 adrenergic receptor (Homo sapiens) (UniProt P07550) (assay: ADRB2 activation measured by internalization – cell-based, FAP fluorogen, flow cytometry, cherry pick 1, dose response (AID 588763)). Conditions: AM2.2-beta2AR cells, 90 min; series mostly up to 33 µM; activation (receptor internalization): at the top concentration.
Chain of Beta-2 adrenergic receptor (Homo sapiens) (P07550 whole entry, looked up): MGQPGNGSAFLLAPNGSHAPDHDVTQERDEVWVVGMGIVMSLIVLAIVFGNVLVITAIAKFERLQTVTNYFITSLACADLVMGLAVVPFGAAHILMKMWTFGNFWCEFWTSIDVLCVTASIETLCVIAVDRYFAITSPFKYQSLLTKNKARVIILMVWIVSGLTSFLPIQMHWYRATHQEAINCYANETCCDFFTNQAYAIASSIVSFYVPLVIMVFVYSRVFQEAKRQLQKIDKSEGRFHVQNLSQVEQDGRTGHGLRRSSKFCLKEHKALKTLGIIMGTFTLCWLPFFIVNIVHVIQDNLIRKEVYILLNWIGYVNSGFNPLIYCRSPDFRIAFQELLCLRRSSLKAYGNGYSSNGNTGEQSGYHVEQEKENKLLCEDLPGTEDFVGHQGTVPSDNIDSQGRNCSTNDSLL

Activation (receptor internalization), inactive:
COc1ccc(CCNCC(O)c2ccccc2)cc1 (stereo not drawn) -0.216%, COC(=O)c1ccc(CN2CCC(Oc3ccc(C(=O)N4CCCCC4)cc3)CC2)cc1 -1.5%, CC(=O)c1ccc(NC(=O)c2ccc3c(Cl)c4c(nc3c2)CCCC4)cc1 94.8%, CC(C)CNc1ncnc2c1sc1nc(N3CCOCC3)c3c(c12)CC(C)(C)OC3 -1.37%, COc1cc(NC(=O)c2ccc3c(c2)OCO3)ccc1NC(=O)c1ccco1 -12.7%, COc1cc(NC(=O)c2ccco2)c(OC)cc1NC(=O)c1cc(OC)c(OC)c(OC)c1 4.51%, Cc1cnn(-c2nc(-c3ccccc3)cc(-c3ccccc3)n2)c1 107%, COC(=O)[C@@H](NC(=O)c1cc(COc2cncc(Cl)c2)on1)c1ccccc1 2.04%, CC(NC(=O)c1cc(COc2ccc3ncccc3c2)on1)c1ccc(F)cc1 (stereo not drawn) 27.1%, COc1cccc(OC)c1C(=O)Nc1ccc(NC(=O)c2ccco2)cc1 -20%, O=C(c1cc(COc2ccc(F)cc2Cl)on1)N1CC2C[C@@H]3CC1C[C@H](C2)C3 -19%, CC(C)c1nc2sc3c(NCc4ccccc4)ncnc3c2c2c1COC(C)(C)C2 13%, COc1ccc(OC)c(NC(=O)c2sc3nc(C)cc(C)c3c2N)c1 0.987% [at 1.22 µM], COc1ccccc1N1CCN(C(=O)CN(C)S(=O)(=O)c2ccc(C)cc2)CC1 50.6%, COCc1ccc(CN2CCCC(C(=O)Nc3ccc(-c4cccc(OC)c4)cc3)C2)o1 (stereo not drawn) 24.9%, CC1CCN(C(C(=O)Nc2ccc3c(c2)OCO3)c2ccccc2)CC1 (stereo not drawn) 6.59%, O=C(COc1ccc(S(=O)(=O)N2CCOCC2)cc1)Nc1ccc(Br)cc1 -5.92%, COc1cccc(-c2ccc(NC(=O)C3CCCN(Cc4cnn(C(C)C)c4)C3)cc2)c1 (stereo not drawn) 28.5%, CCOc1ccc(CNC(=O)C2CCN(c3nnc(C)c4c(C)n(-c5ccc(C)cc5)nc34)CC2)cc1 65.3%, C=CCn1c(CCNC(=O)c2cccs2)nnc1SCC(=O)Nc1cccc(Cl)c1C 81.8%, CCCOc1ccc(-c2nnn(CC(=O)Nc3cccc(C(=O)OC)c3)n2)cc1 -10.7%, COc1ccccc1C(=O)Nc1ccc2oc(-c3ccc(F)cc3)nc2c1 -9.56%, COc1ccccc1-c1cc(C(F)(F)F)nc(S(=O)(=O)CCCC(=O)N2CCCCC2C)n1 (stereo not drawn) 91.2%, COc1ccc(OC)c(C(=O)NC(CC(N)=O)c2ccc(N3CCN(c4ccccn4)CC3)c([N+](=O)[O-])c2)c1 (stereo not drawn) 9.33%, O=C(Nc1cccc(-c2nc3cccnc3s2)c1)C1c2ccccc2Oc2ccccc21 87.7%, O=C(COc1ccc(S(=O)(=O)N2CCCCC2)cc1)Nc1ccccc1F -6.13%, O=C(Nc1ccccc1C(=O)O)c1cccc(N2C(=O)c3ccccc3C2=O)c1 -11.9%, O=C(NC1CCc2ccccc21)c1cc(COc2cncc(Cl)c2)on1 (stereo not drawn) 3.55%, COC(=O)c1ccccc1NC(=O)COc1ccc(S(=O)(=O)N2CCCC2)cc1C 6.72%, Cc1cccc(-c2nnc(SCc3nc4ccccc4[nH]3)n2Cc2ccco2)c1 -12.9%, CCOC(=O)c1ccc(NC(=O)Cn2nnc(-c3ccccc3C)n2)cc1 -1.98%

outcome, inactive:
CN(CC(=O)N1CCN(c2ccc(F)cc2)CC1)S(=O)(=O)c1ccc(F)cc1, COc1ccc(OC)c(S(=O)(=O)N(C)CC(=O)N2CCN(c3ccccc3)CC2)c1
